High-throughput results deposited in PubChem by National Center for Advancing Translational Sciences (NCATS).
Pf growth 96h: Primary qHTS for delayed death inhibitors of the malarial parasite plastid, 96 hour incubation | P. falciparum luciferase reporter growth, 96 h | Potency, µM (series often up to 28.7 µM), without a hit: at the top dose activity change, negative = inhibition, actives largely listed as inhibitors | 320,000 compounds, 6.9% hits | AID 504834, 2011; active = well fitted inhibition curve with a large enough effect; inconclusive = small, poorly fitted or top-dose-only effect, or another doubt; inactive = no such curve, though single readings can be large or run the other way; also: % is scaled to controls: 0 for no effect and ±100 for the full control effect
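P. falciparum expressing integrated firefly luciferase, in erythrocytes at 2% hematocrit, 0.05% parasitemia, incubated with compounds 96 h at 37 C, 5% CO2. Growth inhibition read as loss of luminescence; two-generation exposure targets delayed-death apicoplast inhibitors.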
RE007 growth inh: qHTS Assay for Inhibitors of the HIV-1 protein Vpr | S. pombe RE007 Vpr strain, BacTiter-Glo ATP luminescence, 24 h | Potency, µM (series often up to 92.2 µM), inactives show top-dose activity change, negative = less growth, usual class: inhibitors | 360,000 compounds, 0.21% hits; active = well fitted falling curve with a large enough effect; inconclusive = small, poorly fitted or top-dose-only effect; inactive = no such curve, though single readings can be large or run the other way; also: % is scaled to controls: 0 for no effect and ±100 for the full control effect; nearly all actives have a fitted effect of over 50% in size
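Fission yeast RE007 carrying one integrated HIV-1 vpr copy, seeded at OD 0.01 in PMG+AL medium with 23 nL pinned compound. Grown 24 h at 30 degrees; viability read by BacTiter-Glo luminescence after 5 min.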
Pf growth 48h: Primary qHTS for delayed death inhibitors of the malarial parasite plastid, 48 hour incubation; P. falciparum luciferase growth in erythrocytes, 48 h; Potency, µM (doses to about 28.7 µM), for the others: at the top dose activity change, negative = inhibition, most hits filed as inhibitors; 310,000 compounds, 5.9% hits; AID 504832, 2011; active = well fitted inhibition curve with a large enough effect; inconclusive = small, poorly fitted or top-dose-only effect, or another doubt; inactive = no such curve, though single readings can be large or run the other way; also: % is scaled to controls: 0 for no effect and ±100 for the full control effect
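First compound was added to culture medium, then infected red cells at 0.1% parasitemia and 2% hematocrit (final). After incubation at 37 C under 5% CO2, luciferase detection reagent was dispensed and light output recorded.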
NS1 function inh: qHTS Assay for Inhibitors of Influenza NS1 Protein Function. Potency, µM (series often up to 46.1 µM), inactives show top-dose activity, positive = more growth. 270,000 compounds, 0.4% hits. AID 2326, 2010; also: actives are rising curves; nearly all actives have a fitted effect of over 50% in size
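Recovery from NS1-induced slow growth read by OD600 in budding yeast switched to galactose assay medium (pH 6.0, -URA) at 1:100 dilution. Compound 23 nl per well; the matching strain lacking NS1 serves as control.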
SARS PLpro yeast: qHTS of Yeast-based Assay for SARS-CoV PLP. Potency, µM (doses to about 32.9 µM), for the others: top-dose activity, positive = growth rescue, actives largely listed as activators. 330,000 compounds, 0.19% hits. S. cerevisiae expressing SARS-CoV PLpro, growth rescue; also: 0% is about no effect; nearly all actives have a fitted effect of over 55% in size
Starred values were filed as active, the others as inactive; ? = inconclusive; nt = no result shown; ! = not confirmed by another sample; [ ] = another dose, or the depositor's remark. Hits are enriched below; roughly 9.5% of the tested compounds scored in any of these assays. Unless noted, calls follow the shape of the full dose curve. Potency is read from the fitted curve at half-maximal effect.

SMILES	Pf growth 96h	RE007 growth inh	Pf growth 48h	NS1 function inh	SARS PLpro yeast
Nc1ccn([C@@H]2O[C@H](CNCC3=CCOc4ccc(O)cc43)[C@@H](O)[C@H]2O)c(=O)n1	nt	11%	nt	nt	nt
C(/C=C\c1ccccc1)=Nc1ccc2c(c1)Cc1ccccc1-2	nt	nt	nt	-1%	nt
Cc1cc(NC(=O)CCC(=O)N(CCC(C)C)C(C(=O)NC2CCCC2)c2ccccc2C)no1 (stereo not drawn)	30%	6%	?	15%	1%
Cc1ccc(S(=O)(=O)NCCC(=O)N2CCC(Cc3ccccc3)CC2)cc1	?	1%	?	nt	-16%
Fc1cccc(CSc2ccc3nnc(-c4ccccn4)n3n2)c1	1.9µM*	12%	?	-6%	0%
O=C(NCC1COc2ccccc2O1)C1CCN(S(=O)(=O)c2ccc(Cl)cc2)CC1 (stereo not drawn)	?	-5%	?	nt	1%
Cc1c(O)ccc(C(=O)CN2CCN(Cc3ccc4c(c3)OCO4)CC2)c1O	12µM*	nt	-24%	12%	-10%
CCn1ccc2cc(OC)ccc2c1=S	83%	-17%	?	-4%	8%
CCOC(=O)C(O)(c1ccc(N(C)C(=O)c2ccc(Cl)c(Cl)c2)cc1)C(F)(F)F (stereo not drawn)	10µM*	10%	?	-21%	?
Cc1ccc2c(c1)N(S(=O)(=O)c1ccc3c(c1)NC(=O)CC(=O)N3)CCO2	8.3µM*	-9%	7%	23%	0%
O=C(Nc1ccc2c(c1)OCO2)c1cc(C2CCCCN2C(=O)CCCc2ccccc2)on1 (stereo not drawn)	nt	6%	nt	nt	nt
Cc1cccc(N/N=C(\C=N\N)C(=O)c2ccc(Br)cc2)c1	-26%	nt	12µM*	nt	-11%
CCCCNC(=O)Nc1c(C(=O)OCC)[nH]c2ccccc12	8.3µM*	7%	6%	3%	9%
COc1ccc(C(=O)NC2CCCCC2)cc1OC1CCN(C(C)C)CC1	6.6µM*	3%	?	2%	-6%
Cc1ccc(CNC(=O)Cn2nnc(C(=O)Nc3cc(C)ccc3C)c2N)cc1	6%	-16%	0%	-10%	?
CCC(Cc1ccccc1)NC(=O)CCn1cccc1 (stereo not drawn)	5.9µM*	-1%	13%	2%	-2%
O=C(Nc1cccc(S(=O)(=O)c2cccc(NC(=O)c3ccco3)c2)c1)c1ccco1	12µM*	19%	13µM*	3%	1%
O=C(Nc1cccc(Cl)c1)N1CCC(CO)(CCOc2ccccc2)CC1	13µM*	1%	-6%	-3%	-1%
Cc1ccc(OCC(=O)c2cc(C)n(-c3cc(C)on3)c2C)c([N+](=O)[O-])n1	?	-3%	?	nt	-4%
COc1ccc(CN2CCC(Oc3cc(C(=O)NC4CC4)ccc3OC)CC2)c(O)c1	31%	-7%	2.3µM*	5%	3%
COc1ccc(NC(=O)c2ccc(CNc3c(NC4CCCCC4)c(=O)c3=O)cc2)cc1OC	15µM*	-2%	nt	22%	2%
OC(CN1CCC(Cc2ccc(F)cc2)CC1)c1ccc(Cl)cc1 (stereo not drawn)	2.1µM*	nt	1.5µM*	-9%	nt
OCc1cccc(Nc2ncnc3sc4c(c23)CCCCC4)c1	-20%	3%	12%	-25%	-1%
CCOC(=O)c1c(C)sc2c1N(C(=O)CCl)c1cc(Cl)ccc1S2	15µM*	5%	?	-37%	-35%
CCCC(=O)Nc1cccc(S(=O)(=O)N(C)c2ccccc2)c1	-24%	8%	-14%	2%	-7%
SMILES	Pf growth 96h	RE007 growth inh	Pf growth 48h	NS1 function inh	SARS PLpro yeast
OC(CN1CCN(c2ccc(F)cc2)CC1)c1ccc(Cl)cc1 (stereo not drawn)	13µM*	-8%	nt	1%	0%
COc1cc2c(cc1OC)CN(c1ccc3ccccc3n1)CC2	?	-10%	12µM*	-12%	-21%
Cc1cc(C)c(NC(=O)c2cccc3c2C(=O)N(C2CCCCC2)C3)c(C)c1	44%	1%	0%	12%	-2%
O=S(=O)(c1cccc(-c2csc(-c3cccnc3)n2)c1)N1CCCCC1	55%	0%	9.3µM*	-53%	-7%
CN1CCC(CO)(Cc2ccccc2)CC1	3.7µM*	-3%	35%	2%	0%
Clc1ccc([C@H](Cn2ccnc2)OCc2c(Cl)cccc2Cl)c(Cl)c1	2µM*	nt	6.4µM*	nt	nt
Cc1ccc(NC(=O)CSc2ccc3nnc(-c4ccccn4)n3n2)cc1	13µM*	1%	?	5%	0%
Cc1onc(-c2ccccc2)c1C(=O)OCC(=O)NC(C)c1ccc(Cl)cc1 (stereo not drawn)	?	13%	15µM*	nt	-12%
COC(=O)CNC(c1ccccc1)c1cc(C)ccc1NS(=O)(=O)c1ccc(C)cc1 (stereo not drawn)	13µM*	12%	9.3µM*	-19%	-3%
Cc1cc(N2CCOCC2)nc2ccc(Cc3ccc4nc(N5CCOCC5)cc(C)c4c3)cc12	nt	nt	nt	13%	nt
CC(C)c1nc2oc3c(=O)[nH]cnc3c2c2c1CCC2	-27%	19%	nt	-3%	1%
CCOC(=O)c1sc(NC(=O)CSc2nnnn2-c2ccc(C)cc2)c(C(=O)OCC)c1C	5.2µM*	7%	?	-9%	0%
O=C(C[C@@H]1C/C=C\C[C@H](Cc2ccc(F)cc2)C(=O)OCCNC1=O)NCCO	nt	-14%	nt	nt	-2%
COC(=O)[C@H](c1ccccc1Cl)N1CCc2sccc2C1	8.3µM*	-5%[18.4 µM]	12µM*	-37%	-13%
CN1c2ccccc2C(C)(C)C12CC(c1cccc(S(=O)(=O)N3CCCC3)c1)=NO2 (stereo not drawn)	?	-5%	10µM*	-15%	-20%
CCCCCCCC/C=C\CCCCCCCC(=O)NCc1ccc(O)c(OC)c1	17µM*	nt	?	nt	nt
Cc1cccc(C)c1NC1=NC2(CCCCC2)N=C(N)N1	95%	14%[3.69 µM]	?	-3%	7%
COc1ccc(OC)c(CN2C(=O)c3ccccc3C2c2nnnn2C2CCCC2)c1 (stereo not drawn)	nt	11%	nt	nt	nt
CC1CCCC/C1=N/Nc1ccc([N+](=O)[O-])cc1[N+](=O)[O-] (stereo not drawn)	237%	5%	nt	10%	3%
O=C(CN1c2cccc3cccc(c23)S1(=O)=O)Nc1ccc(F)c(F)c1F	nt	-10%	nt	nt	2%
CCC(C)(C)n1nnnc1C(c1cc2cc(C)cc(C)c2[nH]c1=O)N1CCN(Cc2ccc3c(c2)OCO3)CC1 (stereo not drawn)	0.52µM*	9%	nt	7%	4%
C[C@@H]1[C@H](O)C[C@@]23COC(=O)C2=CCCC3[C@@]1(C)CCC1COC(=O)C1 (stereo partly drawn)	0.0026µM*	2%	0.0033µM*	nt	5%
CSCCC(NC(=O)COc1ccccc1)C(=O)N1CCCCCC1 (stereo not drawn)	-26%	-7%	?	nt	2%
COc1cccc(NC(=O)/C=C/c2ccco2)c1	258%	?	306%	nt	-4%
CNC[C@H]1Oc2ccc(NC(=O)Nc3ccccc3)cc2CC(=O)N([C@H](C)CO)C[C@H]1C	nt	5%	nt	nt	-2%
CCCNC(=O)C(Cc1ccc(F)cc1)NC(=O)c1ccccc1 (stereo not drawn)	?	9%	11%	nt	-1%
Fc1cc2[nH]c(=S)[nH]c2c(Br)c1N1CCSCC1	?	7%	-4%	9%	-3%
O=C1c2ccccc2C(O)N1Cc1ccc2c(c1)OCO2 (stereo not drawn)	1%	8%	nt	-7%	-8%
